Shown are actives, neighbours in structure and some others; about 7.3% of the full set was active somewhere.
FLuc counter: counter-screen for miR-21 project: firefly luciferase inhibitors or activators; P08659; purified FLuc, Km substrates, luminescence inhibition; Potency, µM (top dose mostly 57.5 µM), inactives show top-dose activity change, negative = inhibition, hits mostly inhibitors; actives 6.9% (n = 360,000);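 also: plate controls were vehicle for no effect and reference inhibitor for full effect; nearly all actives have a fitted effect of over 55% in size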
Target sequence (P08659 whole entry, looked up): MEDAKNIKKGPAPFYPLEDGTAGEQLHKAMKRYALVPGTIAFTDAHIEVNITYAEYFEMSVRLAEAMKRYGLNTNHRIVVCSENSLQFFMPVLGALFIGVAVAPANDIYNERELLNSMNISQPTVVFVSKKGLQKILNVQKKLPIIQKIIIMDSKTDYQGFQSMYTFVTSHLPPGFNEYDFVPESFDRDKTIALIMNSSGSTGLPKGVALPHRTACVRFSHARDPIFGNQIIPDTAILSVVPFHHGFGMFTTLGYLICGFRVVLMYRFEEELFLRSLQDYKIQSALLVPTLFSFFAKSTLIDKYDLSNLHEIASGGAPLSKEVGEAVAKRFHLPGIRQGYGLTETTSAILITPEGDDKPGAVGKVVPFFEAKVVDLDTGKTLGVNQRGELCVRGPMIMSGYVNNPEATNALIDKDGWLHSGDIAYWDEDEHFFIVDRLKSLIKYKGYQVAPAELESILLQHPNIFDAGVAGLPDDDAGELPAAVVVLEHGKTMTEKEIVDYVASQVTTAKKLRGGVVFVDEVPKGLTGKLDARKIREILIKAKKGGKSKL
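Purified P. pyralis luciferase (10nM final) with 10uM D-luciferin and 10uM ATP (Km levels) in 50mM Tris acetate pH 7.5, 10mM Mg acetate, 0.01% Tween-20, 0.05% BSA; qHTS 6-point titration, ~60 µM downward; luminescence read.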
Luc counter: Kinase-Glo luciferase inhibition (counter-screen) | Q27757 | Kinase-Glo luciferase, ATP luminescence, 8 min | Potency, µM (titrated, usually from 38.3 µM), for inactives: at the top dose activity change, negative = inhibition, actives largely listed as inhibitors | actives 0.28% (n = 200,000); also: % is scaled to controls: 0 for no effect and ±100 for the full control effect; nearly all actives have a fitted effect of over 60% in size
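Light output from Kinase-Glo luciferase with luciferin and 10 uM ATP in 50 mM imidazole pH 7.2, KCl, MgCl2, Tween 20, BSA; compound pin-delivered, 8-min ambient incubation, then luminescence read.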
ELG1 genotox: inducers of genotoxicity in HEK293T ELG1-luciferase cells; HEK293T ELG1-luciferase reporter, luminescence, 16 h; actives 1.3% (n = 330,000); Potency, µM (top dose mostly 46 µM), for inactives: top-dose activity change, positive = activation, actives largely listed as activators; also: % of control where 0% means no effect; nearly all actives have a fitted effect of over 60% in size
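Genotoxicity was scored as increased ELG1-luciferase reporter signal, measured by ONE-Glo luminescence (30 min, room temperature). Compound or vehicle exposure of the HEK293T reporter cells lasted 16 hr at 37°C.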
SMN2 splice enh: SMN2 splice variant enhancement. HEK293 SMN2-luciferase splicing reporter, luminescence, 30-36 h. Potency, µM (doses to about 46.1 µM), for inactives: top-dose activity change, positive = activation, most hits filed as activators. actives 2.8% (n = 210,000); also: % of control where 0% means no effect; nearly all actives have a fitted effect of over 55% in size
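HEK293 cells carry an SMN2 […]–luciferase reporter in which exon 7 inclusion puts luciferase in frame. Cells were plated 10-12 h before compound addition, then incubated 30-36 h at 37C. ONE-Glo luminescence was read; sodium butyrate at 4.5 mM final served as control.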
NPC1 promoter act: NPC1 promoter activation; Huh7 NPC1 promoter luciferase reporter, 24 h; Potency, µM (top dose mostly 9.22 µM), inactives show at the top dose activation, usual class: activators; actives 2.4% (n = 320,000); AID 485313; also: % of control where 0% means no effect; nearly all actives have a fitted effect of over 60% in size
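Stably transfected Huh7 (NPC1 promoter→luciferase), 1500 cells/well in Opti-MEM + 10% FBS, 2 h settle, then compound 24 h at 37 °C. Luminescence after 10 min with Amplite reagent.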
Rab9 promoter act: activates the Rab9 promoter. Huh7 Rab9 promoter-luciferase reporter, luminescence, 24 h. Potency, µM (top dose mostly 9.22 µM), inactives show top-dose activation, negative = inhibition, usual class: activators. actives 2.8% (n = 320,000). AID 485297; also: % of control where 0% means no effect; nearly all actives have a fitted effect of over 60% in size
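Measured in stably transfected Huh7 cells bearing a Rab9 promoter–luciferase construct: 24 h compound treatment at 37 °C, followed by luminescence detection.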
An asterisk follows results filed as active. Calls follow the shape of the dose curve; as a rule, active = well fitted curve in the direction sought with a large enough effect; inconclusive = small, poorly fitted or top-dose-only effect, or another doubt; inactive = no such curve, though single readings can be large; an effect the other way counts as inactive or inconclusive. Potency is read from the fitted curve at half-maximal effect.

What do the screens show for `COc1cccc(OCc2nc3ccccc3n2C)c1`?
FLuc counter: 11µM*; SMN2 splice enh: 16µM*

Results for CCC(=O)Nc1nc2ccc3sc(C)nc3c2s1 ?
FLuc counter: 6.7µM*; Luc counter: -7%; ELG1 genotox: inconclusive; SMN2 splice enh: 15%; NPC1 promoter act: inconclusive; Rab9 promoter act: inconclusive

Results for CCC(C)C(NC(=O)c1ccccc1NC(=O)c1ccco1)C(=O)NNC(=O)c1ccc(OC)cc1 (stereo not given) ?
FLuc counter: -9%; Luc counter: -1%; ELG1 genotox: 1%; SMN2 splice enh: 8%; NPC1 promoter act: 0%; Rab9 promoter act: -2%

What do the screens show for `O=[N+]([O-])c1ccc(S(=O)(=O)Nc2cccc(-c3ccc(N4CCOCC4)nn3)c2)cc1`?
FLuc counter: 3.4µM*; ELG1 genotox: inconclusive; NPC1 promoter act: inconclusive; Rab9 promoter act: 27%

How did CN(C)C(=O)c1c(NC(=O)c2ccco2)sc2c1CCCCC2 do in these assays?
FLuc counter: inconclusive; Luc counter: 0%; ELG1 genotox: 3%; SMN2 splice enh: -17%; NPC1 promoter act: 0%; Rab9 promoter act: 10%

Results for COc1cccc(-c2nnc3sc(-c4ccco4)nn23)c1 ?
FLuc counter: inconclusive; Luc counter: -4%; ELG1 genotox: inconclusive; SMN2 splice enh: 20%; NPC1 promoter act: 4.5µM*; Rab9 promoter act: 2.8µM*

How did Cc1cc2oc(C(=O)Nc3ccc(S(N)(=O)=O)cc3)cc(=O)c2cc1C do in these assays?
FLuc counter: -2%; SMN2 splice enh: -28%

Results for Cc1nc(C)c(C(=O)N/N=C/c2c[nH]c3ccccc23)s1 ?
FLuc counter: inconclusive; Luc counter: 15%; ELG1 genotox: 9%; SMN2 splice enh: 11%; NPC1 promoter act: -4%; Rab9 promoter act: -6%

Results for COc1ccccc1Nc1nc(-c2cccs2)cs1 ?
FLuc counter: 4.8µM*; Luc counter: -5%; ELG1 genotox: inconclusive; SMN2 splice enh: 11µM*; NPC1 promoter act: 13%; Rab9 promoter act: inconclusive

How did Cc1cc(C(=O)NC2=NCCS2)cs1 do in these assays?
FLuc counter: 8.5µM*; Luc counter: -3%; ELG1 genotox: 16µM*; SMN2 splice enh: 11µM*; NPC1 promoter act: 2.5µM*; Rab9 promoter act: 1.6µM*

Results for CCc1c(C)sc2nc3c(C(=O)N4CCOCC4)cc(C(=O)c4ccccc4O)cn3c(=O)c12 ?
FLuc counter: -12%; Luc counter: -1%; ELG1 genotox: -12%; SMN2 splice enh: -15%; NPC1 promoter act: 2%; Rab9 promoter act: -15%

What do the screens show for `CC(=O)Nc1ccc2nc(C)n(Cc3ccc(Cl)cc3)c(=O)c2c1`?
FLuc counter: -29%; Luc counter: 0%; ELG1 genotox: inconclusive; SMN2 splice enh: 13µM*; NPC1 promoter act: inconclusive; Rab9 promoter act: 25%

How did CCOc1cc(/C=C2/C(=N)N3C(=NC2=O)SN=C3S(=O)(=O)CC)ccc1OC(=O)c1ccco1 do in these assays?
FLuc counter: -21%; ELG1 genotox: 3%; NPC1 promoter act: 3%; Rab9 promoter act: -1%

What do the screens show for `Cc1cc(NC(=O)Nc2csc3c2CCCC3)ccc1Br`?
FLuc counter: inconclusive; SMN2 splice enh: -1%

Results for Cc1ccc(-c2csc(Cc3nc(-c4cc5ccccc5oc4=O)cs3)n2)cc1 ?
FLuc counter: 1%; Luc counter: -7%; ELG1 genotox: -3%; SMN2 splice enh: -72%; NPC1 promoter act: -16%; Rab9 promoter act: -20%

How did Cc1c(C)c2ccc(OCC(=O)c3ccccc3)cc2oc1=O do in these assays?
FLuc counter: inconclusive; ELG1 genotox: inconclusive; NPC1 promoter act: 2.2µM*; Rab9 promoter act: 3.5µM*

What do the screens show for `CC(O)CNc1nc2sc3c(c2c(=O)n1Cc1ccco1)CCCCC3` (stereo not given)?
FLuc counter: 17µM*; ELG1 genotox: 11%; NPC1 promoter act: inconclusive; Rab9 promoter act: 30%

Screens from PubChem.
